In PubChem BioAssay (EPA / NIEHS):
Results filed as inconclusive are left out. The source made the active and inactive calls. The calls were made as follows: active = hit-call score of the fitted dose curve at least 0.9, where 1 is the maximum; inconclusive = response in the unintended direction; inactive = score below 0.9.

target: human RAR-related Orphan Receptor beta (RORb), RORB (gene 6096) (UniProt Q92753); assay: ATG_RORb_TRANS: Attagene TRANS-FACTORIAL HepG2 Assay for human RAR-related Orphan Receptor beta (RORb) (AID 2283010)
Description: ATG_TRANS is a cell-based, multiplexed-readout assay that uses HepG2, a human liver cell line, with measurements taken at 24 hours after chemical dosing in a 24-well plate.ATG_RORb_TRANS is one of 30 assay component(s) measured or calculated from the ATG_TRANS assay. It is designed to make measurements of mRNA induction, a form of inducible reporter, as detected with fluorescence intensity signals by Reverse transcription polymerase chain reaction (RT-PCR) and Capillary electrophoresis technology.Data from the assay component ATG_RORb_TRANS was analyzed into 1 assay endpoint. This assay endpoint, ATG_RORb_TRANS, was analyzed in the positive analysis fitting direction relative to DMSO as the negative control and baseline of activity. Using a type of inducible reporter, measures of mRNA for gain-of-signal activity can be used to understand the reporter gene at the transcription factor-level as they relate to the gene RORB. Furthermore, this assay endpoint can be referred to as a primary readout, because this assay has produced multiple assay endpoints where this one serves a reporter gene function. To generalize the intended target to other relatable targets, this assay endpoint is annotated to the nuclear receptor intended target family, where the subfamily is orphan.
Human liver HepG2 cells are transiently transfected with multiple reporter transcription units (MRTUs) in 6-well plates using FuGene 6 reagent (Roche; 3 ml FuGene/1 mg DNA). The MRTU constructs are regulated by a cis-regulating element (promoter). […] A major difference between the CIS and TRANS system is that in CIS activities of endogenous TFs are measured, whereas the TRANS assay evaluates changes in activities of exogenous, chimeric NR-Gal4 proteins. […] At the end of 24 hour incubation, total RNA was isolated using TriZol reagent (Invitrogen). The isolated RNA is then reverse-transcribed using oligo(dT) primer and Mo-MLV reverse transcriptase (Invitrogen) with DNAse I (Ambion) treatment for 30 min. The one-tenth of the produced cDNA was amplified by PCR using Taq DNA polymerase (Invitrogen) and two reporter sequence-specific primers. The PCR products were fluorescently labeled by primer extension with 6-arboxyfluorescein (6-FAM) 5'-labeled reporter sequence-specific primer (2 min at 95 C, 20 s at 68 C and 10 min at 72 C) and these products were digested with 5U of HpaI (New England Biolabs) for 2h at 37 C. The fragments were purified using Qiaquick PCR columns (Qiagen), analyzed on an ABI 3130xL genetic analyzer (Applied Biosystems) with peak positions identified by using a set of X-rhodamine (ROX)-labeled MapMarker1000 molecular weight standards (BioVentures). The raw capillary electrophoresis data was processed using Attagraph software (Attagene).

Sequence of human RAR-related Orphan Receptor beta (RORb), RORB (gene 6096) (Q92753 whole entry, looked up): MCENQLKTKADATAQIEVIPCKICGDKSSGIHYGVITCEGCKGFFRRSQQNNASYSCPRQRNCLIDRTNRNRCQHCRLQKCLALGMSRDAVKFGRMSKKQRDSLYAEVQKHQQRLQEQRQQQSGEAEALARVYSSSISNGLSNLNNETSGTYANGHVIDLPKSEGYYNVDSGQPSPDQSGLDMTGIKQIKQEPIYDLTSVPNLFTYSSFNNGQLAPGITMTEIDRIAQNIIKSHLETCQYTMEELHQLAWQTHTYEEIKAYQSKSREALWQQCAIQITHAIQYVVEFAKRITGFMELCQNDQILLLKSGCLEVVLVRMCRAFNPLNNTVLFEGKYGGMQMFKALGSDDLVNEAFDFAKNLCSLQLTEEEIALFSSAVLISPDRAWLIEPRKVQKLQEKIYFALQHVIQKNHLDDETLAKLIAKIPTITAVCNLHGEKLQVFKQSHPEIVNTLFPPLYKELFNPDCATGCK

outcome, inactive:
Cc1c(C)c([N+](=O)[O-])c(C(C)(C)C)c([N+](=O)[O-])c1C
C=CC(=O)NC(C)(C)CS(=O)(=O)O
CC(=O)OCC(C)OC(C)=O (stereo not given)
CCC(CC)C(=O)O
Nc1ccc2cc3ccccc3cc2c1
Clc1nc2ccccc2s1
O=S(=O)(O)c1cc(S(=O)(=O)O)c2ccc3c(S(=O)(=O)O)cc(S(=O)(=O)O)c4ccc1c2c43
C=C(C)[C@H]1CC=C(C)CC1
CNC(=S)NN
CCCC(C)CCC(C)=O (stereo not given)
Cc1cc(=O)n(-c2ccccc2)n1C
Cc1ccc(N/N=c2\c(=O)cc/c(=N/Nc3ccc(S(=O)(=O)O)cc3)c2=O)c(C)c1
CCCNC(=O)NS(=O)(=O)c1ccc(Cl)cc1
CC(=O)OCc1ccco1
C/C=C\C/C=C/CCCCCCCCOC(C)=O
O=c1n(CCO)c(=O)n(CCO)c(=O)n1CCO
CC(=O)Oc1ccc(C(C)=O)cc1
CC(=O)Nc1nnc(S(N)(=O)=O)s1
O=c1[nH]nc(-c2ccc([N+](=O)[O-])o2)o1
COC(=O)/C=C/C(C)=C\C=C\C(C)=C\C=C\C=C(C)\C=C\C=C(C)\C=C\C(=O)O
CCC(C)C=O (stereo not given)
CC(C)=CCC/C(C)=C\C#N
NCCCN1CCN(CCCN)CC1
CC(C)(C)c1ccc(-c2ccc(C(C)(C)C)cc2)cc1
O=C1CCCCCCCCCCC(=O)OCCO1
CCOC(=O)CC(C(C)=O)C(C)=O
c1ccc2c(c1)ccc1ncccc12
CC(C)(C)C1CCCCC1=O (stereo not given)
CC(C)c1ccc2c(C(C)C)cc(C(C)C)c(S(=O)(=O)O)c2c1
O=[N+]([O-])c1ccc(CO)cc1
CC1=NN(c2cc(S(=O)(=O)O)ccc2Cl)C(=O)C1N=Nc1ccccc1 (stereo not given)
CCCCCC(C)O (stereo not given)
CC1OC1C1CCC2(C)OC2C1 (stereo not given)
O=c1[nH]c(=O)c2[nH]c(=O)[nH]c2[nH]1
C=CC=CC=CCCCCC
Cc1ccc(C(C)(C)C)cc1
CCCCCCOC(=O)C(C)CC (stereo not given)
CC(C)c1ccc(C=O)cc1
CCCCCCCOC(=O)CCC
C=C[Si](C)(C)O[Si](C)(C)C=C
